From PubChem BioAssay AID1159580 (chemical genetic matrix, 2015)
Among all 5,500 compounds or so, about 2,000 (36%) were called active. Not shown: some 18% with an inconclusive outcome. Cut-off read from the data, not from the text of the source: active = normalized growth mostly below about 0.91 (no sharp cut-off); inconclusive = no clear call, values can overlap the other calls; inactive = mostly above about 0.92. This is one part of the list.

Assay: chemical genetic growth profiling, strain panel (AID 1159580);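 note: tested at 20 µM; growth read once vehicle control cultures reached saturation at 30 °C; 1 = growth at the plate median or of vehicle wells; lower values mean less growth of the strain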
Conditions: S. cerevisiae deletion strains, growth OD
[1] = locus YHR030C, strain SLT2, hits give low values

Measured: normalized growth

C[C@]12CCc3occc3C1CC[C@@]13C[C@@H](CCC12)[C@@](O)(CO)C3 (stereo partly specified)
inactive: [1] 0.934 | locus YHR079C, strain IRE1, hits give low values 0.961 | locus YJL095W, strain BCK1, hits give low values 0.948 | locus YJR066W, strain TOR1, hits give low values 0.909 | locus YLR113W, strain HOG1, hits give low values 0.873 | locus YNL183C, strain NPR1, hits give low values 0.91 | locus YOR231W, strain MKK1, hits give low values 0.911 | locus YPL256C, strain CLN2, hits give low values 0.924

Nc1ccc(Sc2cc(Cl)ccc2Cl)nc1
inactive: locus YAL013W, strain DEP1, hits give low values 0.947 | locus YCL061C, strain MRC1, hits give low values 0.958 | locus YDL101C, strain DUN1, hits give low values 0.963 | locus YDR150W, strain NUM1, hits give low values 0.843 | locus YEL061C, strain CIN8, hits give low values 0.916 | locus YJR043C, strain POL32, hits give low values 0.932 | locus YMR219W, strain ESC1, hits give low values 0.958 | locus YNL153C, strain GIM3, hits give low values 0.934 | locus YNL322C, strain KRE1, hits give low values 0.97 | locus YPL055C, strain LGE1, hits give low values 0.99
active: locus YBR229C, strain ROT2, hits give low values 0.906 | locus YGR078C, strain PAC10, hits give low values 0.911 | [1] 0.341 | locus YHR087W, strain rtc3, hits give low values 0.898 | locus YJL187C, strain SWE1, hits give low values 0.928 | locus YJR075W, strain HOC1, hits give low values 0.827 | locus YKL190W, strain CNB1, hits give low values 0.762 | locus YLR039C, strain RIC1, hits give low values 0.398 | locus YLR058C, strain SHM2 (second series), hits give low values 0.929 | locus YLR085C, strain ARP6, hits give low values 0.383 | locus YLR262C, strain YPT6, hits give low values 0.348 | locus YML094W, strain GIM5, hits give low values 0.828 | locus YMR307W, strain GAS1, hits give low values 0.454 | locus YNL298W, strain CLA4 (second series), hits give low values 0.781 | locus YNR030W, strain Alg12, hits give low values 0.785 | locus YOL006C, strain TOP1, hits give low values 0.594 | locus YPL241C, strain CIN2, hits give low values 0.737 | locus YPR135W, strain CTF4, hits give low values 0.497
